This is an account of results in the supplement of paper PMC6555819.

In this test the test system is PPARg:RXRa (NR concentration 180 nM, RXRa partner concentration 90 nM). Description: PBM binding z-score (relative to random genomic background probes); higher = stronger binding; sequences stand for … in GC…GCGATTGACAGCGTAGAATGAAGG
The essentials:
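Ligand-free nuclear receptor dimers were bound for 1 h to custom Agilent 4×180K protein-binding microarrays. Detection used antibodies against each partner (one per run). Binding z-scores rest on regression-normalized fluorescence, with random background probes as the reference.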
TCTTGCAGATCAAAGGTTAAGAAAGCCGAAGCCT yielded a PBM binding z-score of 5.83. In turn, CCGAGTGGGTTATGGGGCATTCAGGCAACGGTGA yielded a PBM binding z-score of 2.61. The sequence ATCTCTAGGTAAAGTTCACTGAAAGATCGATAGA registered a PBM binding z-score of 5.42. TGAATGAGGTGATAAGATCAGGGAACGTTGCAAA displayed a PBM binding z-score of 0.727.

AGCATGAGGTTATACGTAGATCAGGGAAGAAAGT showed a PBM binding z-score of 0.933.

The sequence AGTCGAAGTTCAGGACGAGGTAACGTAAAGCACG returned a PBM binding z-score of 1.27. Consider CCGACTGGGACATAAGGTTACCATAAGCCAGCCC, for which the PBM binding z-score came to 1.61.

On to ATACCAAGGTGGTCGTGAGGTCGTTGATACTAAC, for which the PBM binding z-score was determined as 0.268. In turn, AAAATGAGGTTATTAAGATCAGGGAATTGCGGTC registered a PBM binding z-score of 2.05. In turn, GCTGCTAGGTCAGTTTGGTCAGCTAACGGGTACG had a PBM binding z-score of 0.183. Then TCATGTAGGTAAAGGTGAAAGTCGAACGATATGA, with 4.4.

CAAACTAGTTCACCGGAAGGTCAAAGTCCGCATG yielded a PBM binding z-score of 1.87. Then CGTCCAAGTTCAGAGAGGTCAGTGAATGCCGAGT, with 0.531; and CCTCGGAGGACTACAGGAGGTCAGAGCTGCCAGA, with 0.238; and TGAATGAGGTTATAAGCTCAGGGAACGTTGCAAA, with 0.877. Sequence CGTCCAAGTTCAGCAGGTCAGTGAAAGCGACGTG returned a PBM binding z-score of 0.395. The value for AATGCAGGGTCACTAGGCCAGAGTAGGTACGAAT was 7.48; that for TAGTCTAGGTCATGGGCCAGTATACCACGCGAAC was 7.25. The sequence CGAACTGGGTCATTGACAGGACAGTGAATAGTAA gave a PBM binding z-score of 6.77. Then AGAACGACGGCACGCTGAGTTGATAGCAGAGTAG, with 0.557; and TAGCCTACGTCAGATCGGGCCAGTATACGCTATA, with 0.214; and TAAGACAGGTGAAGGTAACTCAGGTACGCAGTCG, with 1.01.
